Source: PubChem BioAssay

Test: small-molecule microarray binders of probe aCHRDL2, primary screen, biochemical, biotinylated probe, 635/667 nm fluorescence (AID 1100)
Settings: higher = more signal

| SMILES | composite z-score |
| --- | --- |
| C#CCN(Cc1ccccc1Br)[C@H](/C=C/c1ccccc1)[C@@H](O)Cc1ccccc1 | 0.857 |
| COCCOC(=O)N1C(=O)[C@@]2(c3cc(C#CC4=CCCCC4)ccc31)[C@H](c1ccccc1OCCO)N1[C@H](c3ccccc3)[C@H](c3ccccc3)OC(=O)[C@H]1[C@@H]2C(=O)NC[C@H](O)c1ccccc1 | -0.135 |
| NCCCCCCNC(=O)[C@@H]1C[C@@H]2C(=O)N[C@@H](CCCCN)C(=O)N2[C@@H]1c1ccc(O)cc1 | 0.462 |
| C=CC[C@]1(C(=O)N2CCOCC2)COC(c2ccc(OCCCO)cc2)=N1 | 0.431 |
| COc1ccc(C(=O)Nc2ccc(CN3C(=O)[C@]4(O[C@H](CC(=O)N5Cc6ccccc6C[C@H]5CO)[C@@H]([Si](C)(C)c5ccc(OC)cc5)[C@@H]4C)c4ccccc43)cc2)cc1 | -0.165 |
| CCCNC(=O)[C@@H]1c2ccccc2C(=O)N(Cc2ccc(OC(F)(F)F)cc2)[C@H]1c1ccc(CO)cc1 | 0.653 |
